Hit rate of the full screen: of about 2,100 compounds, about 650 (31%) were called active. About 16% were inconclusive and are not listed. The call rests on the fitted dose curve; in most records, active means well fitted inhibition curve with a large enough effect; inconclusive means small, poorly fitted or top-dose-only effect; inactive means flat fitted curve, though single readings scatter. Some of the results follow. Entries that show only a call come without a potency.
test: qHTS for inhibitors of Vif-A3G interactions: Cherry picks; conditions: HeLa A3G-eYFP + Vif (tagged APOBEC3G with the HIV-1 protein that degrades it), 24 h; Potency: eYFP fluorescence increase; series mostly up to 36.9 µM; further: nearly all actives have a fitted effect of over 80% in size
Summary of the method: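 Cherry-picked compounds tested at several concentrations on A3G-eYFP/Vif HeLa cells for 24 hours; loss of Vif-driven degradation read as eYFP fluorescence by cytometric plate imaging, 488 nm excitation, 500-530 nm emission.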
Potency means the concentration at half of the fitted maximal effect.

Structure (SMILES)	Potency
O=C(c1cc([N+](=O)[O-])ccc1N1CCCCC1)N1CCc2ccccc21	inactive
COc1ccc(S(=O)(=O)NCc2ccccn2)cc1NC(=O)c1ccccc1	inactive
CC(CC(=O)Nc1ccc2c(c1)c(=O)n(C)n2-c1ccccc1)c1ccccc1 (stereo not given)	inactive
CCOC(=O)c1ccc(NC(=O)CSc2nc(-c3ccc(F)cc3)cc(C(F)(F)F)c2C#N)cc1	20.6 µM (active)
COc1cc(/C=C/C(C)=NNc2ccccc2)ccc1O	inactive
O=C(c1ccccc1F)n1c2c(c3ccccc31)CCCC2	inactive
COC(=O)c1[nH]c2c(c1C(=O)OC)CCc1ccccc1-2	inactive
CN1CCC(OC(=O)c2cc3cc(Cl)cc(Cl)c3oc2=O)CC1	inactive
Cc1ccc(C(=O)CSC2=C(C#N)C(c3ccco3)C3=C(CCCC3=O)N2)cc1 (stereo not given)	inactive
Cc1c(-c2nnc(SCC(=O)Nc3ccccc3F)o2)nnn1-c1ccc(F)cc1	23.1 µM (active)
COc1cc(N2CCCC2)c(OC)cc1/C=C(/C#N)c1ccc(Br)cc1	8.2 µM (active)
CS(=O)(=O)N1N=C(c2ccccc2)CC1c1ccc2c(c1)OCO2 (stereo not given)	14 µM (active)
CCCNc1c(F)c(F)c2c(C)c3ccccc3nc2c1F	17.7 µM (active)
CCCn1c(C2CCCN2c2nc(-c3cccc(Br)c3)cs2)nc2ccccc21 (stereo not given)	inactive
O=c1c[n+]([O-])c2ccccc2n1OCc1c(F)cccc1F	inactive
Cc1c(C(=O)C(=O)N2CC=C(c3ccccc3)CC2)c2ccccc2n1C	inactive
COc1ccc(Cn2c(C)nc3c(c2=O)c2nc4ccccc4nc2n3Cc2ccco2)cc1	5.8 µM (active)
O=C(c1ccccc1)c1c2c(cc3sc4ccccc4[n+]13)-c1cccc3cccc-2c13	inactive
NC(=O)c1c(Nc2nc3c(F)cccc3s2)sc2c1CCCC2	inactive
Cc1[nH]c2ccccc2c1/C=C/C(=O)c1ccccc1	23.1 µM (active)
COc1ccc2nc(Nc3nc(CSc4ccc(C)cc4)cc(=O)[nH]3)nc(C)c2c1	inactive
N#Cc1ccc(-c2cccs2)nc1SCc1c(F)cccc1Cl	inactive

Structure (SMILES)	Potency
Cc1[nH]c2ccccc2c1/C=C/c1ccc2ccccc2n1	18.4 µM (active)
COc1cc(S(=O)(=O)Nc2ccccc2N2CCCCC2)ccc1NC(C)=O	inactive
ClCC1NCC(c2ccccc2Cl)c2c1[nH]c1ccccc21 (stereo not given)	inactive
COc1cccc(N2CC(O)=C(c3nc4ccccc4c(=O)[nH]3)C2=N)c1	inactive
O=S(=O)([N-]c1nc2ccccc2nc1-[n+]1ccc(-c2ccncc2)cc1)c1ccccc1	inactive
CC(C)CC(=O)NC(=S)N(Cc1ccccc1)Cc1ccccc1	inactive
O=C(NCc1ccc2c(c1)OCO2)c1cc([N+](=O)[O-])ccc1N1CCCCC1	inactive
O=[N+]([O-])c1ccc(C2=Nc3cc(Cl)ccc3OC2)cc1	29.1 µM (active)
COc1ccc2ccccc2c1C1NC(=O)c2ccccc2N1 (stereo not given)	inactive
CC(=O)Nc1ccc(-c2ccnc3c2CC(C(=O)NCc2cccc(Cl)c2)O3)cc1 (stereo not given)	inactive
CC(C)NC(=S)N/N=C/c1sc(N2CCCCC2)nc1-c1cccs1	23.1 µM (active)
C(=C\c1c[nH]c2ccccc12)/c1nccc2ccccc12	14.6 µM (active)
O=[N+]([O-])c1ccc(N=Nc2ccc(O)c3ccccc23)cc1	inactive
O=C(/C=C/c1ccccc1)Nc1ncn[nH]1	inactive
Cc1cc(NC(=O)/C(C#N)=C\c2ccc(-c3ccc(SC(F)F)cc3)o2)n(-c2ccccc2)n1	14.6 µM (active)
COc1ccc(CCNC(=O)CC2(CC3=NS(=O)(=O)c4ccccc4N3)CCCC2)cc1OC	inactive
COc1ccc(-c2cc(NC(C)=O)c3ncc(-c4cc(OC)c(OC)c(OC)c4)n3c2)cn1	inactive
COc1ccc(-c2cc(NC=O)c3ncc(-c4cccc(C(F)(F)F)c4)n3c2)cc1OC	inactive
CN1C(=S)N(c2cccnc2)C(=O)/C1=C\c1ccc(N(C)C)cc1	15.8 µM (active)
COc1cc(C(=O)Nc2ccc3c(c2)nc(C)n3C)cc(OC)c1OC	inactive
Cc1nnc(NC(=O)CSc2nc(C(C)C)nc3ccccc23)s1	inactive
NC(=S)N/N=C\c1ccc(-c2cccc(Cl)c2Cl)o1	inactive

Structure (SMILES)	Potency
COc1cc(/C=C(\C#N)c2nc3ccccc3[nH]2)cc(Cl)c1OCc1ccccc1Cl	18.4 µM (active)
CCOC(=O)c1ccc(/C=C2/C=C(c3ccccc3)N(c3ccc(Cl)c(C(=O)O)c3)C2=O)cc1	20.6 µM (active)
Cc1ccc(-n2c(=O)c3ccc(C(=O)NCc4ccccc4Cl)cc3n(CC(=O)Nc3cccc(Cl)c3)c2=O)cc1	inactive
Cc1cc(/C=C/c2ccnc3ccccc23)ccc1N	18.4 µM (active)
COc1cc(C(=O)Nc2ccc(C)cc2)c2ccccc2n1	inactive
CC(=O)Nc1cccc(-c2ccnc3c2CC(C)(C(=O)NCc2ccccc2)O3)c1 (stereo not given)	inactive
C[n+]1ccc(/C=C/c2cc[n+](C)c3ccccc23)c2ccccc21	inactive
CCC1CCCCN1CCCNC(=O)c1ccc2c(c1)N(Cc1ccccc1F)C(=O)c1ccccc1S2(=O)=O (stereo not given)	inactive
COc1ccc(OC)c(-c2cc(-c3cccnc3)nc(N)c2C#N)c1	inactive
COc1ccc(-c2csc(-c3ccc(O)cc3)n2)cc1	inactive
Cc1ccc(-c2nc(-c3cc4cccc(OCc5cccc(F)c5)c4oc3=O)no2)cc1	18.4 µM (active)
O=C(NC1CC1)c1cccc2c1C(=O)c1ccc(N3CCC(Cc4ccccc4)CC3)cc1S2(=O)=O	23.1 µM (active)
Cc1ccccc1OCCc1c(C)[nH]c(=S)[nH]c1=O	inactive
COc1ccccc1Nc1c2c(nc3ccc(NC(=O)c4ccc(N(C)C)cc4)cc13)CCCC2	inactive
O=C1C=C(Nc2ccc(Cl)cc2Cl)CC(c2ccco2)C1 (stereo not given)	inactive
COC(=O)C1C2CC3c4[nH]c5cc(OC)ccc5c4CCN3CC2CC(OC2CCCCO2)C1OC (stereo not given)	20.6 µM (active)
C=CCN1C(=O)/C(=C2/Sc3ccc(OC)cc3N2C)SC1=Nc1cccc(O)c1	18.4 µM (active)
COc1ccc(S(=O)(=O)Nc2cccc3ccccc23)cc1	inactive
COc1ccc(NC(=O)c2sc3nc(-c4cccnc4)ccc3c2N)cc1OC	3.66 µM (active)
Nc1[nH]c2cc([N+](=O)[O-])ccc2c1-c1ccccn1	8.2 µM (active)
COc1ccccc1C(=O)Nc1ccc2c(c1)CN(C(=O)CSC)CC2	inactive
